Screen size: about 5,500 compounds; about 2,000 (36%) were called active. Not shown: some 18% with an inconclusive outcome. Rule as the data show it: active = normalized growth mostly below about 0.91 (no sharp cut-off); inconclusive = no clear call, values can overlap the other calls; inactive = mostly above about 0.92. The list shows a part of the results.
Test: chemical genetic growth profiling, strain panel (AID 1159580);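 also: tested at 20 µM; growth read once vehicle control cultures reached saturation at 30 °C; 1 = growth at the plate median or of vehicle wells; lower values mean less growth of the strain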
Conditions: growth OD

Measured: normalized growth

CC1(C)C=Cc2c(cc3occ(-c4ccc5c(c4)OCO5)c(=O)c3c2O)O1
inactive: S. cerevisiae deletion strains, locus YAL013W, strain DEP1, active compounds read low 0.996 | S. cerevisiae deletion strains, locus YAL021C, strain ccr4, active compounds read low 0.931 | S. cerevisiae deletion strains, locus YAL026C, strain drs2, active compounds read low 0.995 | S. cerevisiae deletion strains, locus YAL030W, strain snc1, active compounds read low 0.938 | S. cerevisiae deletion strains, locus YBR009C, strain hhf1, active compounds read low 0.982 | S. cerevisiae deletion strains, locus YBR021W, strain FUR4, active compounds read low 1 | S. cerevisiae deletion strains, locus YBR171W, strain sec66, active compounds read low 0.998 | S. cerevisiae deletion strains, locus YBR229C, strain ROT2, active compounds read low 1.01 | S. cerevisiae deletion strains, locus YBR279W, strain paf1, active compounds read low 0.988 | S. cerevisiae deletion strains, locus YCL016C, strain dcc1, active compounds read low 0.994 | S. cerevisiae deletion strains, locus YCL029C, strain bik1, active compounds read low 1 | S. cerevisiae deletion strains, locus YCL061C, strain MRC1, active compounds read low 0.977 | S. cerevisiae deletion strains, locus YCL069W, strain vba3, active compounds read low 0.971 | S. cerevisiae deletion strains, locus YCR088W, strain abp1, active compounds read low 0.995 | S. cerevisiae deletion strains, locus YDL005C, strain med2, active compounds read low 0.998 | S. cerevisiae deletion strains, locus YDL035C, strain GPR1, active compounds read low 0.908 | S. cerevisiae deletion strains, locus YDL040C, strain nat1, active compounds read low 0.991 | S. cerevisiae deletion strains, locus YDL074C, strain BRE1, active compounds read low 1.01 | S. cerevisiae deletion strains, locus YDL101C, strain DUN1, active compounds read low 1.01 | S. cerevisiae deletion strains, locus YDL134C, strain PPH21, active compounds read low 0.923 | S. cerevisiae deletion strains, locus YDL185W, strain tfp1, active compounds read low 1 | S. cerevisiae deletion strains, locus YDL192W, strain arf1, active compounds read low 0.956 | S. cerevisiae deletion strains, locus YDR001C, strain nth1, active compounds read low 0.998 | S. cerevisiae deletion strains, locus YDR101C, strain arx1, active compounds read low 0.983 | S. cerevisiae deletion strains, locus YDR137W, strain rgp1, active compounds read low 1.04 | S. cerevisiae deletion strains, locus YDR159W, strain sac3, active compounds read low 1 | S. cerevisiae deletion strains, locus YDR162C, strain NBP2, active compounds read low 0.976 | S. cerevisiae deletion strains, locus YDR195W, strain ref2 1.01 | S. cerevisiae deletion strains, locus YDR318W, strain mcm21, active compounds read low 0.97 | S. cerevisiae deletion strains, locus YDR334W, strain swr1, active compounds read low 0.95 | S. cerevisiae deletion strains, locus YDR335W, strain msn5, active compounds read low 0.978 | S. cerevisiae deletion strains, locus YDR388W, active compounds read low 0.993 | S. cerevisiae deletion strains, locus YDR392W, strain spt3, active compounds read low 0.873 | S. cerevisiae deletion strains, locus YDR502C, strain sam2, active compounds read low 0.989 | S. cerevisiae deletion strains, locus YEL003W, strain gim4, active compounds read low 0.932 | S. cerevisiae deletion strains, locus YEL037C, strain rad23, active compounds read low 0.977 | S. cerevisiae deletion strains, locus YEL061C, strain CIN8 (second series), active compounds read low 0.98 | S. cerevisiae deletion strains, locus YEL061C, strain CIN8, active compounds read low 0.981 | S. cerevisiae deletion strains, locus YER016W, strain bim1, active compounds read low 0.988 | S. cerevisiae deletion strains, locus YER110C, active compounds read low 1.04 | S. cerevisiae deletion strains, locus YER111C, strain swi4, active compounds read low 0.98 | S. cerevisiae deletion strains, locus YER155C, strain BEM2 (second series), active compounds read low 0.947 | S. cerevisiae deletion strains, locus YER155C, strain BEM2, active compounds read low 1.02 | S. cerevisiae deletion strains, locus YER167W, strain BCK2, active compounds read low 0.967 | S. cerevisiae deletion strains, locus YFR010W, strain ubp6, active compounds read low 0.91 | S. cerevisiae deletion strains, locus YGL078C, strain dbp3, active compounds read low 1.02 | S. cerevisiae deletion strains, locus YGL167C, strain pmr1, active compounds read low 1.01 | S. cerevisiae deletion strains, locus YGL227W, strain vid30, active compounds read low 1.01 | S. cerevisiae deletion strains, locus YGL240W, strain doc1, active compounds read low 1.02 | S. cerevisiae deletion strains, locus YGR078C, strain PAC10, active compounds read low 0.98 | S. cerevisiae deletion strains, locus YGR135W, strain pre9, active compounds read low 0.964 | S. cerevisiae deletion strains, locus YGR252W, strain gcn5, active compounds read low 1.02 | S. cerevisiae deletion strains, locus YHR013C, strain ard1, active compounds read low 0.982 | S. cerevisiae deletion strains, locus YHR030C, strain SLT2, active compounds read low 0.945 | S. cerevisiae deletion strains, locus YHR079C, strain IRE1 (second series), active compounds read low 1.02 | S. cerevisiae deletion strains, locus YHR094C, strain hxt1, active compounds read low 1.03 | S. cerevisiae deletion strains, locus YHR129C, strain ARP1, active compounds read low 0.94 | S. cerevisiae deletion strains, locus YHR142W, strain chs7, active compounds read low 0.936 | S. cerevisiae deletion strains, locus YHR200W, strain rpn10, active compounds read low 0.968 | S. cerevisiae deletion strains, locus YIL066C, strain RNR3, active compounds read low 0.921 | S. cerevisiae deletion strains, locus YIL073C, strain SPO22, active compounds read low 0.886 | S. cerevisiae deletion strains, locus YIL125W, strain kgd1, active compounds read low 1.03 | S. cerevisiae deletion strains, locus YIR030C, strain dcg1, active compounds read low 1.01 | S. cerevisiae deletion strains, locus YJL092W, strain hpr5, active compounds read low 0.983 | S. cerevisiae deletion strains, locus YJL095W, strain BCK1, active compounds read low 0.927 | S. cerevisiae deletion strains, locus YJL115W, strain asf1, active compounds read low 1.01 | S. cerevisiae deletion strains, locus YJL129C, strain trk1, active compounds read low 1.01 | S. cerevisiae deletion strains, locus YJL134W, strain LCB3, active compounds read low 0.998 | S. cerevisiae deletion strains, locus YJL154C, strain vps35, active compounds read low 0.997 | S. cerevisiae deletion strains, locus YJL164C, strain tpk1, active compounds read low 0.967 | S. cerevisiae deletion strains, locus YJL166W, strain qcr8, active compounds read low 0.943 | S. cerevisiae deletion strains, locus YJL168C, strain set2, active compounds read low 1.01 | S. cerevisiae deletion strains, locus YJL187C, strain SWE1 (second series), active compounds read low 0.92 | S. cerevisiae deletion strains, locus YJL187C, strain SWE1, active compounds read low 0.967 | S. cerevisiae deletion strains, locus YJR075W, strain HOC1, active compounds read low 0.996 | S. cerevisiae deletion strains, locus YKL068W, active compounds read low 1.02 | S. cerevisiae deletion strains, locus YKL160W, strain elf1, active compounds read low 1.02 | S. cerevisiae deletion strains, locus YKL190W, strain CNB1, active compounds read low 0.967 | S. cerevisiae deletion strains, locus YKR001C, strain vps1, active compounds read low 0.988 | S. cerevisiae deletion strains, locus YKR026C, strain gcn3, active compounds read low 0.983 | S. cerevisiae deletion strains, locus YKR091W, strain srl3, active compounds read low 0.981 | S. cerevisiae deletion strains, locus YLL001W, strain dnm1, active compounds read low 0.959 | S. cerevisiae deletion strains, locus YLL026W, active compounds read low 0.961 | S. cerevisiae deletion strains, locus YLL041C, strain sdh2, active compounds read low 0.993 | S. cerevisiae deletion strains, locus YLR027C, strain aat2, active compounds read low 0.943 | S. cerevisiae deletion strains, locus YLR039C, strain RIC1, active compounds read low 1.11 | S. cerevisiae deletion strains, locus YLR058C, strain SHM2, active compounds read low 0.933 | S. cerevisiae deletion strains, locus YLR102C, strain apc9, active compounds read low 1.03 | S. cerevisiae deletion strains, locus YLR258W, strain gsy2, active compounds read low 0.963 | S. cerevisiae deletion strains, locus YLR262C, strain YPT6 (second series), active compounds read low 0.945 | S. cerevisiae deletion strains, locus YLR262C, strain YPT6, active compounds read low 1.14 | S. cerevisiae deletion strains, locus YLR268W, strain sec22, active compounds read low 0.943 | S. cerevisiae deletion strains, locus YLR320W, strain mms22, active compounds read low 0.917 | S. cerevisiae deletion strains, locus YLR357W, strain rsc2, active compounds read low 0.905 | S. cerevisiae deletion strains, locus YLR370C, strain arc18, active compounds read low 0.978 | S. cerevisiae deletion strains, locus YLR371W, strain rom2, active compounds read low 0.92 | S. cerevisiae deletion strains, locus YLR384C, strain iki3, active compounds read low 0.976 | S. cerevisiae deletion strains, locus YLR418C, strain cdc73, active compounds read low 1.02 | S. cerevisiae deletion strains, locus YML016C, strain PPZ1, active compounds read low 0.954 | S. cerevisiae deletion strains, locus YML032C, strain rad52, active compounds read low 1 | S. cerevisiae deletion strains, locus YML120C, strain ndi1, active compounds read low 1.01 | S. cerevisiae deletion strains, locus YML124C, strain tub3, active compounds read low 1.02 | S. cerevisiae deletion strains, locus YMR078C, strain ctf18, active compounds read low 1.04 | S. cerevisiae deletion strains, locus YMR125W, strain sto1, active compounds read low 1.01 | S. cerevisiae deletion strains, locus YMR129W, active compounds read low 0.993 | S. cerevisiae deletion strains, locus YMR205C, strain PFK2, active compounds read low 0.971 | S. cerevisiae deletion strains, locus YMR223W, strain ubp8, active compounds read low 0.959 | S. cerevisiae deletion strains, locus YMR231W, strain pep5, active compounds read low 0.975 | S. cerevisiae deletion strains, locus YMR263W, strain SAP30, active compounds read low 1 | S. cerevisiae deletion strains, locus YMR307W, strain GAS1, active compounds read low 0.946 | S. cerevisiae deletion strains, locus YNL067W, strain RPL9B, active compounds read low 0.995 | S. cerevisiae deletion strains, locus YNL071W, strain lat1, active compounds read low 0.986 | S. cerevisiae deletion strains, locus YNL233W, strain BNI4, active compounds read low 0.881 | S. cerevisiae deletion strains, locus YNL248C, strain rpa49, active compounds read low 0.963 | S. cerevisiae deletion strains, locus YNL250W, strain rad50, active compounds read low 1.06 | S. cerevisiae deletion strains, locus YNL271C, strain bni1, active compounds read low 1 | S. cerevisiae deletion strains, locus YNL298W, strain CLA4, active compounds read low 1.01 | S. cerevisiae deletion strains, locus YNL307C, strain MCK1, active compounds read low 1.02 | S. cerevisiae deletion strains, locus YNL322C, strain KRE1 (second series), active compounds read low 0.999 | S. cerevisiae deletion strains, locus YNR049C, strain mso1, active compounds read low 0.991 | S. cerevisiae deletion strains, locus YNR052C, strain pop2, active compounds read low 1 | S. cerevisiae deletion strains, locus YOL012C, strain htz1 0.804 | S. cerevisiae deletion strains, locus YOL147C, strain pex11, active compounds read low 1.01 | S. cerevisiae deletion strains, locus YOR001W, strain rrp6, active compounds read low 0.93 | S. cerevisiae deletion strains, locus YOR061W, strain CKA2, active compounds read low 0.924 | S. cerevisiae deletion strains, locus YOR069W, strain VPS5, active compounds read low 0.96 | S. cerevisiae deletion strains, locus YOR080W, strain dia2, active compounds read low 0.963 | S. cerevisiae deletion strains, locus YOR083W, strain WHI5, active compounds read low 0.928 | S. cerevisiae deletion strains, locus YOR106W, strain vam3, active compounds read low 0.907 | S. cerevisiae deletion strains, locus YOR136W, strain idh2, active compounds read low 1.03 | S. cerevisiae deletion strains, locus YOR144C, strain elg1, active compounds read low 1.02 | S. cerevisiae deletion strains, locus YOR184W, strain ser1, active compounds read low 0.971 | S. cerevisiae deletion strains, locus YOR265W, strain rbl2, active compounds read low 0.947 | S. cerevisiae deletion strains, locus YOR270C, strain vph1, active compounds read low 0.952 | S. cerevisiae deletion strains, locus YOR290C, strain snf2, active compounds read low 0.981 | S. cerevisiae deletion strains, locus YOR316C, strain cot1, active compounds read low 1.02 | S. cerevisiae deletion strains, locus YPL055C, strain LGE1, active compounds read low 0.871 | S. cerevisiae deletion strains, locus YPL078C, strain atp4, active compounds read low 1.02 | S. cerevisiae deletion strains, locus YPL106C, strain sse1, active compounds read low 0.901 | S. cerevisiae deletion strains, locus YPL240C, strain hsp82, active compounds read low 0.989 | S. cerevisiae deletion strains, locus YPR119W, strain clb2, active compounds read low 1.04 | S. cerevisiae deletion strains, locus YPR141C, strain kar3, active compounds read low 1.02 | S. cerevisiae deletion strains, locus YPR163C, strain tif3, active compounds read low 1.02 | S. cerevisiae deletion strains, locus YPR167C, strain met16, active compounds read low 0.967 | S. cerevisiae deletion strains, strain wtn01, active compounds read low 0.952
active: S. cerevisiae deletion strains, locus YBL061C, strain skt5, active compounds read low 0.839 | S. cerevisiae deletion strains, locus YBR023C, strain chs3, active compounds read low 0.884 | S. cerevisiae deletion strains, locus YBR231C, strain swc5, active compounds read low 0.864 | S. cerevisiae deletion strains, locus YCL011C, strain gbp2, active compounds read low 0.897 | S. cerevisiae deletion strains, locus YDR069C, strain doa4, active compounds read low 0.811 | S. cerevisiae deletion strains, locus YDR297W, strain sur2, active compounds read low 0.91 | S. cerevisiae deletion strains, locus YER015W, strain faa2, active compounds read low 0.841 | S. cerevisiae deletion strains, locus YGL086W, strain mad1, active compounds read low 0.922 | S. cerevisiae deletion strains, locus YGL173C, strain kem1, active compounds read low 0.817 | S. cerevisiae deletion strains, locus YGL248W, strain PDE1, active compounds read low 0.883 | S. cerevisiae deletion strains, locus YGL253W, strain hxk2, active compounds read low 0.894 | S. cerevisiae deletion strains, locus YHR027C, strain rpn1, active compounds read low 0.749 | S. cerevisiae deletion strains, locus YJL095W, strain BCK1 (second series), active compounds read low 0.918 | S. cerevisiae deletion strains, locus YLR221C, strain rsa3, active compounds read low 0.897 | S. cerevisiae deletion strains, locus YLR342W, strain FKS1, active compounds read low 0.907 | S. cerevisiae deletion strains, locus YMR058W, strain fet3, active compounds read low 0.676 | S. cerevisiae deletion strains, locus YNL209W, strain ssb2, active compounds read low 0.738 | S. cerevisiae deletion strains, locus YOR070C, strain gyp1, active compounds read low 0.905 | S. cerevisiae deletion strains, locus YPL051W, strain arl3, active compounds read low 0.855 | S. cerevisiae strains, strain wild type, active compounds read low 0.889

— PubChem BioAssay AID1159580 (chemical genetic matrix, 2015)
